# Compound activity from PubChem.
# Shown are actives, neighbours in structure and some others; about 4.7% of the full set was active somewhere.
# 3CLpro inhibitor – SARS-CoV 3CLpro protease inhibitors, primary screen, biochemical, quenched FRET | Replicase polyprotein 1ab (Severe acute respiratory syndrome coronavirus), P0C6X7 | recombinant SARS-CoV 3CLpro, quenched FRET peptide cleavage | inhibition, % at 6 µM | 290,000 tested, 0.14% active | AID 1706, 2009; in the data active = inhibition above about 12%
# VHR inh abs – VHR1 phosphatase inhibitors, primary screen, biochemical, absorbance, uHTS; AID 1654, 2009; 290,000 tested, 0.52% active; recombinant VHR phosphatase, pNPP absorbance; inhibition, % at 13.3 µM; Dual specificity protein phosphatase 3 (Homo sapiens), P51452; in the data active = inhibition above about 50%
# Target sequence (P51452 whole entry, looked up): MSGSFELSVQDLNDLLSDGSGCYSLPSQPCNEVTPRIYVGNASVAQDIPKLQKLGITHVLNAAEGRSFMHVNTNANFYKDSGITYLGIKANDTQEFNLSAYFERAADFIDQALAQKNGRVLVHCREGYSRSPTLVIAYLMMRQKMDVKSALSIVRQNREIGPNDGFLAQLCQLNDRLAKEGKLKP
# CCHF vOTU inh – CCHFV vOTU protease inhibitors, primary screen, biochemical, Pep-AMC substrate, fluorescence | inhibition, % at 11.5 µM | 370,000 tested, 0.55% active | Crimean-Congo hemorrhagic fever virus L polyprotein viral ovarian tumor (vOTU) protease …; note: 0% = vehicle wells with enzyme and 100% = no enzyme wells
# GDH-TPI counter-1 – GDH-TPI coupling enzyme inhibitors, primary screen, artefact control for M. tuberculosis FBA inhibitor project, biochemical, absorbance, full deck. GDH-TPI coupled enzyme counterscreen, NADH absorbance. inhibition, % at 4.8 µM. 360,000 tested, 1.2% active;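 note: 0% = DMSO wells and 100% = wells lacking the enzyme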
# RecA intein inh – Mtb RecA intein splicing inhibitors, primary screen, biochemical, fluorescence, HTS; 290,000 tested, 0.75% active; inhibition, % (concentration not given with the values); cell-free RecA intein splicing; AID 2221, 2009; Protein RecA (Mycobacterium tuberculosis (strain ATCC 25618 / H37Rv)), P9WHJ3; in the data active = inhibition above about 30%;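 note: 0% = vehicle wells and 100% = reference inhibitor control wells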
# Mtb FBA inh – Mtb FBA enzyme inhibitors, primary screen, biochemical, fluorescence, strain H37Rv; purified M. tuberculosis FBA, fluorescence read-out; inhibition, % at 1 µM; 360,000 tested, 2.3% active; AID 588726, 2011; Fructose-bisphosphate aldolase (Mycobacterium tuberculosis (strain ATCC 25618 / H37Rv)), …; in the data active = inhibition above about 27%;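 note: 0% = vehicle and 100% = reference inhibitor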
# Target sequence (P9WQA3 whole entry, looked up): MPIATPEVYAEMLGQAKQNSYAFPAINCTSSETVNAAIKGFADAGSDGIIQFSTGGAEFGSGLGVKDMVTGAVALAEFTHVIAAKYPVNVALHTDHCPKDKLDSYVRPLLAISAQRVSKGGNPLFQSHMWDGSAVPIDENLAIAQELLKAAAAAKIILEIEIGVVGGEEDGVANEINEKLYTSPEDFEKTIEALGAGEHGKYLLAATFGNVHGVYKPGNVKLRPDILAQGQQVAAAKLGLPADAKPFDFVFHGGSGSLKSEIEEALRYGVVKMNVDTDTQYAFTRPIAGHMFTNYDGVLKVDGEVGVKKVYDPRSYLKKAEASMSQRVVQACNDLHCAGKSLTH
# Mtb FBA confirm – M. tuberculosis aldolase blockers, biochemical, fluorescence, strain H37Rv, confirmation | 5,600 tested, 78% active | inhibition, % at 1 µM | shares compounds with Mtb FBA inh | AID 651616, 2012 | purified M. tuberculosis FBA, fluorescence read-out; in the data active = inhibition above about 27%;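 note: 0% = vehicle wells and 100% = reference inhibitor wells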
# GDH-TPI counter-2 – GDH-TPI coupling enzyme inhibitors, artefact control for M. tuberculosis FBA inhibitor project, biochemical, fluorescence, high throughput. shares compounds with Mtb FBA inh. GDH-TPI coupled enzyme counterscreen. inhibition, % at 1 µM. 5,600 tested, 81% active. AID 652141, 2013; in the data active = inhibition above about 10%
# The depositor's hits bear a star; i = inactive; nt = not tested or not shown; + = active, no number. Cut-off read from the data, not from the text of the source, unless noted: active = inhibition above about 30%; inactive = the rest.
SMILES,3CLpro inhibitor,VHR inh abs,CCHF vOTU inh,GDH-TPI counter-1,RecA intein inh,Mtb FBA inh,Mtb FBA confirm,GDH-TPI counter-2
O=[N+]([O-])c1ccccc1S(=O)(=O)Nc1ccc(-c2ccc(N3CCOCC3)nn2)cc1,nt,nt,-3,15,1,53*,+,+
COCCCN1C(=O)C(CC(=O)NCCN2CCOCC2)CC(C(=O)N(C(C)C)C(C)C)=C1C (configuration not stated),nt,nt,10,nt,nt,2,nt,nt
CCOC(=O)C1=CCN(S(=O)(=O)c2ccc(Cl)cc2)C1c1cccc(F)c1 (configuration not stated),nt,nt,5,nt,nt,nt,nt,nt
Nc1c(C(=O)NCCN2CCOCC2)c2nc3ccccc3nc2n1CCc1ccccc1,1,11,-93,9,-454,94*,46*,34*
CCN(CC)c1ccc2c(C)c(CO)c(=O)oc2c1,-1,27,-111,8,i,49*,+,+
COc1ccc(NS(=O)(=O)c2ccc(C)cc2)c([N+](=O)[O-])c1,2,10,12,2,0,2,nt,nt
CCc1ccccc1CNC(=O)C1CCC(CNS(=O)(=O)c2cccc3cccnc23)CC1 (configuration not stated),nt,nt,6,nt,nt,nt,nt,nt
CC(C)Cc1nc(NCCN2CCOCC2)c(C#N)c2c1COC(C)(C)C2,-1,0,5,13,0,4,nt,nt
CC(C)N(C[C@@H]1CSCCS(=O)(=O)N1)C(C)C,nt,nt,-3,nt,nt,nt,nt,nt
O=C(COC(=O)c1ccccc1NCCO)Nc1cc(C(F)(F)F)ccc1N1CCOCC1,4,2,-63,4,-5,70*,3,-5
COc1ccc(CCNC(=O)c2cc3c(=O)n4ccccc4nc3n(CCCN3CCOCC3)c2=N)cc1,-1,-13,10,13,-20,14,nt,nt
Cc1cc(=O)n2cc(-c3ccccc3)nc2[nH]1,-1,-2,-33,6,4,89*,121*,94*
CC(=O)c1ccc(-c2ccc(C(=O)NCC(c3ccc(F)cc3)N3CCOCC3)o2)cc1 (configuration not stated),nt,nt,-55,21,-1,55*,57*,32*
Cc1ccc(NC(=S)Nc2cccc3cnccc23)cc1C,0,44,4,9,nt,3,nt,nt
CC(=O)Nc1ccc(S(=O)(=O)Nc2nc3cc4c(cc3nc2Cl)OCCO4)cc1,2,-5,-44,24,-39,62*,76*,71*
O=C(Cn1cnc2ccccc21)N/N=C/c1cccs1,4,17,-10,0,-1,-1,nt,nt
CC(C)Cn1c(/C=C/c2ccccc2)nc2ccccc21,-3,18,-19,39*,-2,78*,92*,67*
O=C(COC(=O)c1ccccn1)NC1CCCCC1,1,31,12,-10,4,1,nt,nt
CC(=O)OC[C@]12CC[C@H]3[C@@](C)(CC[C@H]4C(C)(C)CCC[C@]34C)[C@@H]1CC(C1=CC(=O)OC1O)O2 (some centres not stated),nt,nt,26,1,nt,-1,nt,nt
Cc1cccn2c(=O)c3cc(C(=O)N4CCN(Cc5ccccc5)CC4)sc3nc12,nt,nt,-56,13,nt,57*,-2,-3
N#Cc1c(C(F)(F)F)cc(-c2cccs2)nc1SC(C(=O)O)c1ccccc1 (configuration not stated),2,nt,19,10,-2,10,nt,nt
Cc1ccc(NC(=S)NCc2ccc3c(c2)cc(C)n3C)c(C)c1,5,6,0,-6,5,-3,nt,nt
CCCCCc1c(-c2ccc(F)cc2F)ncn1CCc1ccccc1OC,nt,nt,21,nt,nt,nt,nt,nt
Cn1c(=O)c2[nH]c(N3CCCCC3)nc2n(C)c1=O,-8,78,16,-4,0,4,nt,nt
O=c1[nH]c(=S)[nH]c2nc(-c3cccs3)cc(C(F)(F)F)c12,-4,26,-5,17,1,32*,94*,76*
SMILES,3CLpro inhibitor,VHR inh abs,CCHF vOTU inh,GDH-TPI counter-1,RecA intein inh,Mtb FBA inh,Mtb FBA confirm,GDH-TPI counter-2
CCOC(=O)C1CCN(S(=O)(=O)c2cccc(-c3cn4cc(C)ccc4n3)c2)CC1,0,33,2,6,3,8,nt,nt
COc1ccc(C2Nc3ccccc3C(=O)N2C2CCCCC2)cc1 (configuration not stated),4,6,-71,1,3,85*,1,0
COc1ccccc1NC(=O)c1coc(=O)c(Br)c1,-4,12,-23,5,2,63*,52*,46*
COc1ccccc1-c1nnc(-c2ccc(C)cc2)o1,nt,nt,3,-5,2,15,nt,nt
CC1(C)CC(=O)c2cc(OCC(=O)O)ccc2O1,-1,-14,-102,15,-21,64*,101*,75*
O/N=C/c1c[nH]c2ccccc12,-4,5,1,-5,-3,-5,nt,nt
CCOc1ccc(/C=N/N2C(=O)C(CC(=O)Nc3ccc(F)cc3F)SC2=NC)cc1OC (configuration not stated),-2,-3,-1,23,-6,-1,nt,nt
COC(=O)N1C(=O)[C@](c2ccccc2)(C(C)C)N1C(=O)OC,-1,29,-6,6,-1,1,nt,nt
CSc1ccc(/C=C/C(=O)N2CCCN(C)CC2)cc1,1,16,-20,18,-2,32*,52*,45*
CCC(=O)Nc1ccc2c(c1)nc1n2CCN(CCOC)C1,-1,32,-29,3,-3,33*,1,-1
Cn1c(NC(=O)c2ccccc2)nc(Cc2ccccc2)c1Cc1ccccc1,nt,nt,11,nt,nt,nt,nt,nt
Clc1ccc(-c2nnc3n2-c2ccccc2SC3)cc1,-2,18,-8,5,4,-2,nt,nt
O=C(COc1ncnc2ccccc12)Nc1cc([N+](=O)[O-])ccc1F,1,-5,-9,1,-1,2,nt,nt
O=S(=O)(c1cccs1)N1CN(Cc2ccccc2)c2nc3ccccc3nc21,0,14,-8,36*,-1,32*,40*,27*
Cc1cccnc1N=O,nt,nt,6,nt,nt,nt,nt,nt
Cc1cc(OCC(=O)NC2CC(C)(C)NC(C)(C)C2)c2c(C)cc(=O)oc2c1,-3,56*,-31,3,6,94*,132*,114*
COC(=O)C1=CN(c2ccc(F)cc2)C=C(C(=O)OC)C1c1ccc(O)cc1,3,nt,-83,9,1,71*,96*,82*
